Measurements from PubChem BioAssay AID1159580 (chemical genetic matrix, 2015).
Values joined by “and” are separate entries in the source; they are usually repeats but may differ in a detail not shown here. Equal entries are not always repeated. Hit rate of the full screen: of about 5,500 compounds, about 2,000 (36%) were called active. About 18% were inconclusive and are not listed. Cut-off read from the data, not from the text of the source: active = normalized growth mostly below about 0.91 (no sharp cut-off); inconclusive = no clear call, values can overlap the other calls; inactive = mostly above about 0.92. The list shows a part of the results.

Experiment: chemical genetic growth profiling, strain panel (AID 1159580);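 note: tested at 20 µM; growth read once vehicle control cultures reached saturation at 30 °C; 1 = growth at the plate median or of vehicle wells; lower values mean less growth of the strain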
Conditions: S. cerevisiae deletion strains, growth OD

Measured: normalized growth

CC(Oc1ccccc1)C(=O)N[C@@H]1C(=O)N2[C@@H]1SC(C)(C)[C@@H]2C(=O)O (some centres not stated)
inactive: locus YAL013W, strain DEP1, hits give low values 1.01 | locus YAL021C, strain ccr4, hits give low values 1 | locus YAL026C, strain drs2, hits give low values 1.01 | locus YAL030W, strain snc1, hits give low values 0.987 | locus YBL061C, strain skt5, hits give low values 1 | locus YBR009C, strain hhf1, hits give low values 0.997 | locus YBR021W, strain FUR4, hits give low values 0.999 | locus YBR023C, strain chs3, hits give low values 0.998 | locus YBR171W, strain sec66, hits give low values 0.984 | locus YBR229C, strain ROT2, hits give low values 1.01 | locus YBR231C, strain swc5, hits give low values 0.995 | locus YBR279W, strain paf1, hits give low values 1.01 | locus YCL011C, strain gbp2, hits give low values 0.988 | locus YCL016C, strain dcc1, hits give low values 0.988 | locus YCL029C, strain bik1, hits give low values 1.04 | locus YCL061C, strain MRC1, hits give low values 0.998 | locus YCL069W, strain vba3, hits give low values 0.981 | locus YCR088W, strain abp1, hits give low values 0.995 | locus YDL005C, strain med2, hits give low values 0.999 | locus YDL035C, strain GPR1, hits give low values 1.01 | locus YDL040C, strain nat1, hits give low values 0.995 | locus YDL074C, strain BRE1, hits give low values 1.01 | locus YDL101C, strain DUN1, hits give low values 1.02 | locus YDL134C, strain PPH21, hits give low values 1.02 | locus YDL185W, strain tfp1, hits give low values 1.02 | locus YDL192W, strain arf1, hits give low values 1.02 | locus YDR001C, strain nth1, hits give low values 0.994 | locus YDR069C, strain doa4, hits give low values 1 | locus YDR101C, strain arx1, hits give low values 1.01 | locus YDR137W, strain rgp1, hits give low values 1 | locus YDR150W, strain NUM1, hits give low values 1.01 | locus YDR159W, strain sac3, hits give low values 1.02 | locus YDR162C, strain NBP2, hits give low values 1.02 | locus YDR195W, strain ref2 1 | locus YDR297W, strain sur2, hits give low values 0.994 | locus YDR318W, strain mcm21, hits give low values 1.03 | locus YDR334W, strain swr1, hits give low values 0.995 | locus YDR335W, strain msn5, hits give low values 0.996 | locus YDR388W, hits give low values 1.02 | locus YDR392W, strain spt3, hits give low values 0.947 | locus YDR502C, strain sam2, hits give low values 1.01 | locus YEL003W, strain gim4, hits give low values 0.993 | locus YEL037C, strain rad23, hits give low values 0.997 | locus YEL061C, strain CIN8 (second series), hits give low values 0.988 | locus YEL061C, strain CIN8, hits give low values 1.01 | locus YER015W, strain faa2, hits give low values 1 | locus YER016W, strain bim1, hits give low values 1 | locus YER110C, hits give low values 1.03 | locus YER111C, strain swi4, hits give low values 1.01 | locus YER155C, strain BEM2 (second series), hits give low values 0.994 | locus YER155C, strain BEM2, hits give low values 0.998 | locus YER167W, strain BCK2, hits give low values 1.01 | locus YFR010W, strain ubp6, hits give low values 0.997 | locus YGL078C, strain dbp3, hits give low values 1.02 | locus YGL086W, strain mad1, hits give low values 1.01 | locus YGL167C, strain pmr1, hits give low values 0.999 | locus YGL173C, strain kem1, hits give low values 1.01 | locus YGL227W, strain vid30, hits give low values 0.988 | locus YGL240W, strain doc1, hits give low values 1 | locus YGL248W, strain PDE1, hits give low values 1.01 | locus YGL253W, strain hxk2, hits give low values 0.994 | locus YGR078C, strain PAC10, hits give low values 1.01 | locus YGR135W, strain pre9, hits give low values 1.02 | locus YGR229C, strain SMI1, hits give low values 0.999 | locus YGR252W, strain gcn5, hits give low values 0.994 | locus YHR013C, strain ard1, hits give low values 0.984 | locus YHR027C, strain rpn1, hits give low values 0.999 | locus YHR030C, strain SLT2, hits give low values 1.01 and 1.04 | locus YHR079C, strain IRE1 (second series), hits give low values 1.02 | locus YHR079C, strain IRE1, hits give low values 0.999 | locus YHR094C, strain hxt1, hits give low values 1.02 | locus YHR129C, strain ARP1, hits give low values 1.01 | locus YHR142W, strain chs7, hits give low values 0.979 | locus YHR200W, strain rpn10, hits give low values 1.02 | locus YIL066C, strain RNR3, hits give low values 1.01 | locus YIL073C, strain SPO22, hits give low values 1.06 | locus YIL125W, strain kgd1, hits give low values 1.01 | locus YIR030C, strain dcg1, hits give low values 1.02 | locus YJL092W, strain hpr5, hits give low values 0.993 | locus YJL095W, strain BCK1 (second series), hits give low values 0.995 | locus YJL095W, strain BCK1, hits give low values 1.04 | locus YJL115W, strain asf1, hits give low values 0.999 | locus YJL129C, strain trk1, hits give low values 1 | locus YJL134W, strain LCB3, hits give low values 1.01 | locus YJL154C, strain vps35, hits give low values 0.991 | locus YJL164C, strain tpk1, hits give low values 0.999 | locus YJL166W, strain qcr8, hits give low values 0.986 | locus YJL168C, strain set2, hits give low values 1.02 | locus YJL187C, strain SWE1 (second series), hits give low values 1.02 | locus YJL187C, strain SWE1, hits give low values 0.997 | locus YJR043C, strain POL32, hits give low values 1.01 | locus YJR066W, strain TOR1, hits give low values 0.966
